From the supplement of paper PMC10338343
± gives the standard deviation.

What follows are sequences tested on MILI (PIWIL2) piRISC loaded with L1MC piRNA (26 nt) (assay: pre-steady-state target cleavage rate (min^-1); guide: L1MC piRNA 5'p-UAACUAAAUACUAUGCAAGCUGUAGG; MIWI and MILI are mouse PIWI proteins and EfPiwi is from a freshwater sponge; tags in brackets are library labels; higher = faster piRNA-guided slicing of the target). Details: auxiliary factor: 500 nM mouse GTSF1.
Summary of the method: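 Cleave-'n-Seq reactions paired 0.1 nM transcribed, DNA-blocked target RNA library with 1 nM active affinity-purified piRISC holding one synthetic guide, plus or minus 500 nM GTSF1 partner protein, in HEPES–potassium acetate buffer at 33 °C for 0–8 or 0–960 min. After sequencing of uncleaved targets and normalisation to depth and weakly complementary targets, the pre-steady-state cleavage rate was taken from a burst-and-steady-state fit. Three trials were pooled, and k3 was capped at 0.0001 min^-1.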

Row | Sequence | pre-steady-state target cleavage rate
1 | UCCUGGUACAGCUUGCAUAGUAUUUACUAA | 0.0179 ± 0.0081
2 | UCCUGGAUGUCCUUGGAUAGUAUUUACUUA | 0.014 ± 0.005
3 | UCCUGGAUGUCCUUGCAUAGUAUUAACUUA | 0.0115 ± 0.0049
4 | UCCUCCUACAGCUUGCAAUCUAUUUACAAA | 0.0157 ± 0.0069
5 | UCCUGGAUCAGCUUGCAUAGUAUUAACAAA | 0.0885 ± 0.022
6 | UCCUGCUACAGCUUGCAUACUAUAUAGUUA | 0.0515 ± 0.015
7 | UCCUGGUACAGCUUGCAAUGUAUUUAGUAA | 0.0576 ± 0.013
8 | UCCUGCUACAGCUUGGAUAGUAUUUAGAAA | 0.0121 ± 0.0049
9 | UCCUCCUACACGUUGCAUAGUAUUUACAAA | 0.062 ± 0.019
10 | UCCUGGAUGUCCUUGCAUAGUAUUUACUUA | 0.0499 ± 0.013
11 | UCCUGGAUGUGCUUGCAUAGUAUUAGUUA | 0.0236 ± 0.0068
12 | UCCUCCUACAGCUUGCAUUGUAUUUUCAAA | 0.0415 ± 0.012
13 | UCCUGGUAGUGCUUGCAUAGUAUUUUCAAA | 0.00481 ± 0.0037
14 | UCCUGGAUCUGCUUGCAUAGUAUUUUCAAA | 0.0366 ± 0.0094
15 | UCCUGCUAGUCCUUGCAUAGUAUUUAGUAA | 0.0749 ± 0.018
16 | UCCUGCUACAGCUUGCAUAGUAUUAUCUAA | 0.0551 ± 0.014

Row | Sequence | pre-steady-state target cleavage rate
17 | UCCUGGUACAGCUUGGAUAGUAUUUAGAUA | 0.118 ± 0.038
18 | UCCUGGAUGUCGUUGGAAAGUAUUUAGUUA | < 0.0001
19 | UCCUCCUACAGCUUGGUAAGUAUUUAGAAA | 0.0543 ± 0.013
20 | UCCUGCUACAGCUUGCAAAGUAUUUUCAAA | 0.0624 ± 0.02
21 | UCCUGGAACAGCUACGAUAGUAUUUAGUUA | 0.147 ± 0.011
22 | UCCUGGAUGAGCUUCGAUAGUAUUUAGUUA | 0.108 ± 0.013
23 | UCCUGGAUGUCCAUGCAUAGUAUUUACUUA | 0.0292 ± 0.0095
24 | UCCUGGAACAGCUUGCAUAGUAAAAAGUAA | 0.076 ± 0.022
25 | UCCUGGAUGAGCUUGCUUAGUAUUUAGAAA | 0.0548 ± 0.017
26 | UCCUGGUACAGCUUGGAUUGUAUUUAGUUA | 0.0395 ± 0.013
27 | UCCUGGAUCAGCUUGCAUUGUAUUUACUUA | 0.146 ± 0.027
28 | UCCUGGUACAGCUUGCAUAGAAUUUUGUUA | 0.0466 ± 0.016
29 | UCCUCCUACAGCAAGCAUAGUAUUUUCAAA | 0.111 ± 0.025
30 | UCCUGGAACAGCUUGCAUAGUAUUUAGGUA | 0.0622 ± 0.017
31 | UCCUCCUACAGCUUGCAUAUGUAUUUAGUUA | 0.0106 ± 0.0057

Same assay, conditions: auxiliary factor: none (no GTSF1)

Row | Sequence | pre-steady-state target cleavage rate
32 | UCCUGGAUGUCGAACGUAAGUAUUAUAGUUA | < 0.0001
33 | UCCUGGAUGUCGAUCCAUAGUAUUUAGAUA | < 0.0001
34 | UCCUGGAUGUCGAACGAUAGUAUAAUGUUA | < 0.0001
35 | UCCUGGAUGUCGAACCAUAGUAUUGAGUUA | < 0.0001
36 | UCCUGGAUGUCGAACGUUAGCAUUUAGUUA | < 0.0001
37 | UCCUGGAUGUCGAACGUAUCUAUUCUAGUUA | < 0.0001
38 | UCCUGGAUGUCGAACGUAUGUAUUUACAAA | < 0.0001
39 | UCCUGGAUGUCGAACGAUAGUUUUAAGUUA | < 0.0001
40 | UCCUGGAUGUCGAUCCAUAGAAUUUAGUUA | < 0.0001
